Screens as filed in PubChem BioAssay.
Six1-Eya2 inh = inhibitors of human Six1/Eya2 interaction; activity change, % (no concentration beside the values); AlphaScreen GST-Six1/His-Eya2 binding, biochemical; stronger effect = lower value; 0.56% of 360,000 active; in the data active = activity change below about -65%; inconclusive = mostly about -30% to -63%; also: % is scaled to controls: 0 for no effect and ±100 for the full control effect
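Homogeneous AlphaScreen proximity assay pairing GST-Six1 with His-tagged Eya2 (added as 5X mix: 250 nM and 500 nM) in 50 mM Tris pH 8.0, 300 mM NaCl, 1 mM TCEP. Glutathione donor and nickel acceptor beads; 1 h, 37 °C, dark.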
BAZ2B block = blocks human BAZ2B | Potency, µM (top dose mostly 114 µM), without a hit: top-dose activity change, negative = inhibition, actives largely listed as inhibitors | Q9UIF8 | AlphaScreen BAZ2B-H3K14Ac peptide displacement | 4.4% of 360,000 active; also: potency is read from the fitted curve at half-maximal effect; % is scaled to controls: 0 for no effect and ±100 for the full control effect; nearly all actives have a fitted effect of over 60% in size
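Inhibition is scored as reduced AlphaScreen emission. The BAZ2B/b-H3(5-23)K14Ac complex (50 nM each) in PBS pH 7.4, 0.01% Tween-20 meets compound (up to 110 uM) for 30 min at RT before bead addition.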
JMJD2A Tudor inh = blocks the human JMJD2A Tudor domain; AlphaScreen JMJD2A-Tudor / H3K4me3 peptide binding; 4.4% of 390,000 active; Potency, µM (series often up to 114 µM), for inactives: at the top dose activity change, negative = inhibition, actives largely listed as inhibitors; O75164; also: potency is read from the fitted curve at half-maximal effect; % is scaled to controls: 0 for no effect and ±100 for the full control effect; nearly all actives have a fitted effect of over 50% in size
HP1b binding inh = inhibitors of HP1-beta chromodomain binding to methylated histone tails | P83916 | AlphaScreen HP1-beta / biotin-H3K9me3 peptide binding | Potency, µM (series often up to 114 µM), inactives show at the highest dose activity change, negative = inhibition, usual class: inhibitors | 0.56% of 390,000 active | AID 540317; also: potency is read from the fitted curve at half-maximal effect; nearly all actives have a fitted effect of over 70% in size
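Compound inhibition of the preformed complex between 50 nM HP1-beta and 50 nM biotinylated H3K9me3 peptide was read by AlphaScreen. Buffer was PBS pH 7.4 with 0.01% Tween-20. Incubations ran 30 min at room temperature, with 10 ug/mL donor/acceptor beads.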
G9a inh = G9a (human) methyltransferase inhibition; G9a H3K9 monomethylation, AlphaScreen, 2 h; 8.8% of 350,000 active; Potency, µM (top dose mostly 102 µM), for inactives: top-dose activity, negative = inhibition, actives largely listed as inhibitors; also: potency is read from the fitted curve at half-maximal effect; % is scaled to controls: 0 for no effect and ±100 for the full control effect; nearly all actives have a fitted effect of over 75% in size
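Chemiluminescent proximity detection of H3K9 monomethylation, read after 10 min bead incubation in the dark. Reaction: 20 nM G9a, 500 nM biotin-H3K9 peptide, 20 uM SAM cofactor, 2 h, room temperature, following 15 min enzyme-compound preincubation.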
CtBP-E1A blk = CtBP/E1A binding inhibition | AlphaScreen GST-E1A/His-CtBP binding, 1536-well; stronger effect = lower value | activity change, % (concentration not given with the values) | 0.49% of 340,000 active | AID 651724; in the data active = activity change below about -65%; inconclusive = mostly about -30% to -63%; also: % is scaled to controls: 0 for no effect and ±100 for the full control effect
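AlphaScreen with 125 nM GST-E1A and 125 nM His-CtBP (5X stocks) in Tris pH 8.0, 300 mM NaCl, BSA, Tween 20, TCEP. Compounds preincubated 2 h at 37 deg C, then glutathione donor/nickel acceptor beads added for 1 h at 37 deg C in dark.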
Numbers without * were called inactive; ? = inconclusive; . = no result shown; ! = not active in a repeat; [ ] = another dose, or the depositor's remark. Rows were chosen to be rich in hits. Some 10% of all compounds tested hit in one or more screens of this group. Unless noted, calls follow the shape of the dose curve; as a rule, active = well fitted inhibition curve with a large enough effect; inconclusive = small, poorly fitted or top-dose-only effect; inactive = no such curve, though single readings can be large or run the other way.

SMILES	Six1-Eya2 inh	BAZ2B block	JMJD2A Tudor inh	HP1b binding inh	G9a inh	CtBP-E1A blk
O=C(Nc1ccccc1)c1cccc(S(=O)(=O)N2CCCCC2)c1	21	5%	-2%	35%	?	0
O=C(CCS(=O)(=O)c1ccccc1)N(CCCN1CCOCC1)c1nc2c(F)cccc2s1	0	?	-11%	35%	14µM*	-1
CCOC(=O)c1ccc(NC(=O)CSc2ncc(S(=O)(=O)c3ccc(C)c(Cl)c3)c(=O)[nH]2)cc1	.	-14%	-24%	9%[57 µM]	10%[59 µM]	.
Cc1ccc(N2C(=O)c3oc4cc(C)c(C)cc4c(=O)c3C2c2cccc(O)c2)nc1 (centres undefined)	.	0%	1%	49%	-3%[59 µM]	.
O=[N+]([O-])c1ccccc1/C=N/n1c(-c2cccnc2)n[nH]c1=S	6	-27%	2.2µM*	9%	2.5µM*	-15
CCOC(=O)CSc1nnc(NC(=O)CN2CCCCC2)s1	7	-4%	50µM*	23%	5%[12.7 µM]	6
CCC(=O)Nc1ccccc1-c1nc2ccccc2n(CC(=O)c2ccc(C)cc2)c1=O	.	6%	6%	37%	?	.
CCCN(CCC)C(=O)Cc1coc2ccc3ccccc3c12	-1	-4%	7%	34%	50µM*	2
O=C(O)c1c2c(nc3ccc(S(=O)(=O)N4CCC(C(=O)N5CCCCC5)CC4)cc13)CCCC2	-16	?	-17%	18%	50µM*	0
[N-]=[N+]=CC(=O)C(c1ccccc1)(c1ccccc1)c1ccccc1	2	0%	0%	37%	.	-1
Cc1ccc(-n2cc(C(=O)c3ccccc3O)cn2)cc1	4	9%	3%	66%	.	7
Cc1ccc(NC(=O)CSc2nc3ccccc3c3nc(CCc4c(C)n[nH]c4C)nn23)c(C)c1	.	-14%	-10%	4%	9%[59 µM]	.
COc1ccc(N(CC(=O)NCCc2ccccc2)S(=O)(=O)c2ccc(OC)c(OC)c2)cc1	.	4%	-18%	20%	-7%[59 µM]	.
CN(C)CCN(Cc1ccco1)C(=O)c1oc2ccccc2c1NC(=O)c1ccccc1	.	-20%[57.1 µM]	?	17%	?	.
Cc1ccc(S(=O)(=O)c2nc(-c3ccccc3)oc2N2CCN(c3ccccc3)CC2)cc1	.	-20%	-28%	-13%	-32%[59 µM]	.
Cc1cc(Cl)cc2sc(=S)[nH]c12	-3	.	-18%	-11%[57 µM]	.	-1
Cc1ccc(-c2n[nH]c(=S)n2/N=C/c2c(C)nn(-c3ccccc3)c2C)cc1	1	-25%	79µM*	10%	10µM*	-17
Cc1ccc(NC(=O)CSc2nc(=O)n(Cc3cccnc3)c3c2CCC3)cc1F	.	-6%	-17%	-4%	5%[59 µM]	.
CC(C)c1cccc(C(C)C)c1OCCCCCN1CCOCC1	-1	.	-18%	27%	.	.
O=[N+]([O-])c1ccc(CNc2ccc(F)cc2)s1	-2	40µM*	?	-21%	45µM*	-8
O=[N+]([O-])c1ccc([S+](=O)([O-])N2CCN([S+](=O)([O-])c3ccc4c(c3)OCCO4)CC2)c([N+](=O)[O-])c1	.	.	-6%	.	.	.
S=C1NC2=C(CCCC2=C2SCCS2)C(c2ccccc2)N1 (centres undefined)	21	?	?	-16%	10µM*	19
O=C(O)Cc1c[nH]c2ccc(O)cc12	-1	.	-9%	30%	24µM*!	1
CC(C)(C)C(=O)NC(CC(=O)O)c1ccccc1 (centres undefined)	0	-11%	-6%	47%	50µM*	5
Cc1ccc(NC(=S)NCC23C=CC(O2)C2C(=O)N(c4ccc(C)cc4)C(=O)C23)cc1 (centres undefined)	-17	-27%	89µM*	?	7.9µM*	1
Cc1ccc(O)c(Sc2cc(C)ccc2O)c1	-8	?	-29%	11%	?	-16
COc1ccc(CCNc2nc(-c3sc(N)nc3C)cs2)cc1OC	?	50µM*	56µM*	?	?	-27
O=c1c2ccccc2c(-c2ccccc2)nn1Cc1c(Cl)cccc1Cl	-2	-1%	13%	55%	4%[12.7 µM]	-23
CC(Sc1nnc(NCc2ccccc2)s1)C(=O)Nc1ccc2c(c1)C(=O)c1ccccc1C2=O (centres undefined)	-66*	?	?	-16%	3.2µM*	-82*
